Several values for one entry are separate records, joined by “and”; a condition that tells them apart may be missing. Equal entries are not always repeated. Where two headings read alike, the source gives them in different places.
How the values were obtained:
Conditions in all cases: n = 1
ANKK1 = test system: ANKK1
ARK5 = test system: T1, ARK5
T1 construct: gene NUAK1

ASK1 = test system: T2, ASK1
T2 construct: gene MAP3K5

ASK2 = test system: T3, ASK2
T3 construct: gene MAP3K6

AURKA = test system: AURKA
AURKB = test system: AURKB
AURKC = test system: AURKC
AXL = test system: AXL
BIKE = test system: T4, BIKE
T4 construct: gene BMP2K

BLK = test system: BLK
[1] = concentration: 1 μM, replicates: in singlicate
[2] = concentration: 1 μM,replicates: in singlicate, 1 µM
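Further: KINOMEscan kinase panel screen.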

| Compound | %Inh (ANKK1; [1]) | %Inh (ARK5; [1]) | %Inh (ASK1; [1]) | %Inh (ASK2; [1]) | %Inh (AURKA; [1]) | %Inh (AURKB; [1]) | %Inh (AURKC; [1]) | %Inh (AXL; [1]) | %Inh (BIKE; [1]) | %Inh (BLK; [1]) | %Inh (ANKK1; [2]) | %Inh (ARK5; [2]) | %Inh (ASK1; [2]) | %Inh (ASK2; [2]) | %Inh (AURKA; [2]) | %Inh (AURKB; [2]) | %Inh (AURKC; [2]) | %Inh (AXL; [2]) | %Inh (BIKE; [2]) | %Inh (BLK; [2]) |
| --- | --- | --- | --- | --- | --- | --- | --- | --- | --- | --- | --- | --- | --- | --- | --- | --- | --- | --- | --- | --- |
| O=C(Nc1n[nH]c2cc(-c3cccc(F)c3F)ccc12)C1CC1 [SB-733894] | 0% | 0% | 0% | 5% | 23% | 25% | 54% | 0% | 21% | 0% |  |  |  |  |  |  |  |  |  |  |
| CCn1c(-c2cccnc2O)nc2cnccc21 [SB-736715] | 0% | 0% | 0% | 0% | 8% | 0% | 0% | 38% | 0% | 0% |  |  |  |  |  |  |  |  |  |  |
| Fc1cccc(COc2nnc(-c3ccc4c(c3)CCO4)o2)c1 | 0% | 5% | 0% | 23% | 15% | 37% | 0% | 0% | 0% | 0% |  |  |  |  |  |  |  |  |  |  |
| Cn1ccc2ncnc(Oc3ccc(Nc4nc5ccccc5[nH]4)cc3)c21 | 0% | 14% | 0% | 0% | 0% | 95.2% | 3% | 0% | 0% | 0% |  |  |  |  |  |  |  |  |  |  |
| CC(C)(C)c1ccc(C(=O)Nc2cn3cc(-c4cccnc4)ccc3n2)cc1 | 11% | 14% | 94.9% | 0% | 0% | 34% | 19% | 25% | 8% | 8% |  |  |  |  |  |  |  |  |  |  |
| Cc1cc(NCC(c2ccccc2)c2ccccc2)nc(NCc2ccc(C(F)(F)F)cc2)n1 [GW497681] | 9% | 13% | 0% | 0% | 7% | 15% | 8% | 0% | 0% | 25% |  |  |  |  |  |  |  |  |  |  |
| O=C(Nc1n[nH]c2nc(-c3nccs3)c(Br)cc12)C1CC1 [SB-742251] | 0% | 0% | 4% | 21% | 0% | 31% | 13% | 15% | 36% | 0% |  |  |  |  |  |  |  |  |  |  |
| Cc1cccc(-c2nc(Nc3ccc4[nH]ncc4c3)c3ccccc3n2)n1 [GW857175] | 0% | 1% | 0% | 13% | 0% | 3% | 22% | 26% | 33% | 3% |  |  |  |  |  |  |  |  |  |  |
| COc1ccc2nc(-c3cccc(C)n3)nc(Nc3ccncc3)c2c1 [GSK204919] | 0% | 6% | 8% | 0% | 0% | 3% | 6% | 2% | 3% | 31% |  |  |  |  |  |  |  |  |  |  |
| Cn1ccc2ncnc(Oc3cccc(C(=O)Nc4ccccc4)c3)c21 | 28% | 14% | 0% | 0% | 21% | 0% | 26% | 3% | 14% | 1% |  |  |  |  |  |  |  |  |  |  |
| O=C(Nc1ccc2c(c1)OCO2)NC1CCN(c2ccnc(Nc3ccc(F)cc3)n2)C1 (stereo not shown) [GSK1379724] | 0% | 8% | 3% | 0% | 0% | 99.4% | 52% | 5% | 27% | 19% |  |  |  |  |  |  |  |  |  |  |
| COc1ccc(CNC(=O)NC2CCN(c3ccnc(Nc4cc(OC)c(OC)c(OC)c4)n3)C2)cc1 (stereo not shown) [GSK1379748] | 33% | 25% | 0% | 12% | 79% | 84% | 60% | 8% | 25% | 0% |  |  |  |  |  |  |  |  |  |  |
| Cc1c(O)cccc1Nc1ccnc2ccc(C(F)(F)F)cc12.Cl [GW466413] | 0% | 10% | 0% | 0% | 0% | 34% | 0% | 1% | 4% | 66% |  |  |  |  |  |  |  |  |  |  |
| Cc1ccc(C(=O)Nc2ccc(Nc3ccnc4cc(-c5ccccn5)ccc34)cc2O)cc1.Cl [GW440146] | 33% | 0% | 0% | 0% | 29% | 80% | 90.1% | 0% | 39% | 98.4% |  |  |  |  |  |  |  |  |  |  |
| CN(C)CCN(C)C(=O)c1cc(-c2ccncc2)c(-c2ccc(Cl)c(O)c2)o1.Cl.Cl [SB-710397] | 0% | 0% | 18% | 0% | 0% | 9% | 0% | 8% | 13% | 12% |  |  |  |  |  |  |  |  |  |  |
| Cc1ccccc1-n1cnc2c(N)ncnc21 [SKF-97510] | 0% | 0% | 7% | 0% | 0% | 0% | 0% | 0% | 0% | 9% |  |  |  |  |  |  |  |  |  |  |
| O=C(Nc1n[nH]c2nc(-c3nccs3)c(Br)cc12)C1CCCC1 [SB-742609] | 0% | 0% | 0% | 13% | 0% | 13% | 11% | 0% | 0% | 31% |  |  |  |  |  |  |  |  |  |  |

| Compound | %Inh (ANKK1; [1]) | %Inh (ARK5; [1]) | %Inh (ASK1; [1]) | %Inh (ASK2; [1]) | %Inh (AURKA; [1]) | %Inh (AURKB; [1]) | %Inh (AURKC; [1]) | %Inh (AXL; [1]) | %Inh (BIKE; [1]) | %Inh (BLK; [1]) | %Inh (ANKK1; [2]) | %Inh (ARK5; [2]) | %Inh (ASK1; [2]) | %Inh (ASK2; [2]) | %Inh (AURKA; [2]) | %Inh (AURKB; [2]) | %Inh (AURKC; [2]) | %Inh (AXL; [2]) | %Inh (BIKE; [2]) | %Inh (BLK; [2]) |
| --- | --- | --- | --- | --- | --- | --- | --- | --- | --- | --- | --- | --- | --- | --- | --- | --- | --- | --- | --- | --- |
| Nc1ncnc2[nH]c(-c3ccccc3)nc12 [AH5015] | 14% | 0% | 5% | 20% | 100% | 24% | 14% | 0% | 24% | 10% |  |  |  |  |  |  |  |  |  |  |
| Cc1cccc(-c2nc(Nc3cccc(C(N)=O)c3)c3ccccc3n2)n1 [GW876019] | 0% | 6% | 17% | 0% | 0% | 30% | 12% | 0% | 11% | 21% |  |  |  |  |  |  |  |  |  |  |
| Cc1c(Cn2ccn3c(=O)cc(N4CCOCC4)nc23)cccc1C(F)(F)F [GSK2289044] | 6% | 9% | 4% | 7% | 7% | 0% | 3% | 7% | 0% | 0% |  |  |  |  |  |  |  |  |  |  |
| CSc1nn2c(=O)cc(N3CCOCC3)nc2n1Cc1cccc(C(F)(F)F)c1C [GSK2363608] |  |  |  |  |  |  |  |  |  |  | 0% and 10% | 13% and 8% | 14% and 0% | 86% and 7% | 0% and 1% | 0% and 29% | 24% and 0% | 3% and 4% | 20% and 0% | 8% and 9% |
| Cc1cccc(-c2nc(-c3ccc(S(C)(=O)=O)cc3)sc2-c2ccnc(NCCc3ccccc3)c2)c1 | 7% | 11% | 0% | 0% | 0% | 14% | 0% | 0% | 9% | 16% |  |  |  |  |  |  |  |  |  |  |
| COc1ccccc1-c1ccc2c(NC(=O)C3CC3)n[nH]c2n1 [SB-711239] | 9% | 0% | 11% | 17% | 0% | 0% | 0% | 12% | 0% | 6% |  |  |  |  |  |  |  |  |  |  |
| COc1cccc(NC(=O)NC2CCN(c3ccnc(Nc4ccc(F)cc4)n3)C2)c1 (stereo not shown) [GSK1379721] | 4% | 9% | 8% | 4% | 21% | 0% | 8% | 0% | 0% | 0% |  |  |  |  |  |  |  |  |  |  |
| Cn1ccc2ncnc(Oc3ccc(NC(=O)Nc4ccccc4)cc3)c21 | 0% | 4% | 16% | 0% | 15% | 93.7% | 84% | 0% | 0% | 2% |  |  |  |  |  |  |  |  |  |  |
| COC(=O)c1c(-c2ccccc2)c2cc(OC)ccc2c(=O)n1Cc1ccccc1 | 0% | 27% | 0% | 37% | 25% | 22% | 0% | 0% | 0% | 0% |  |  |  |  |  |  |  |  |  |  |
| Cc1cccc(-c2nc(C)cc(Nc3ccncc3)n2)n1 [GSK257997] | 0% | 0% | 0% | 0% | 21% | 0% | 13% | 7% | 21% | 32% |  |  |  |  |  |  |  |  |  |  |
| Cl.NC(=O)c1cccc(Nc2nccc(Nc3ccc(Oc4cccc(Cl)c4)c(Cl)c3)n2)c1 [GW659008] | 0% | 0% | 0% | 0% | 6% | 49% | 21% | 12% | 33% | 84% |  |  |  |  |  |  |  |  |  |  |
| Cc1ccc(-c2cc(-c3c[nH]nc3-c3ccccn3)ccn2)cc1 [GW684088] | 0% | 94.7% | 0% | 0% | 2% | 0% | 10% | 5% | 20% | 0% |  |  |  |  |  |  |  |  |  |  |
| Cc1cccc(-c2cc(Nc3ccncc3)c3ccccc3n2)n1 [GSK223675] | 6% | 8% | 11% | 9% | 9% | 0% | 1% | 0% | 9% | 11% |  |  |  |  |  |  |  |  |  |  |
| COc1cccc(-c2cc(-c3c[nH]nc3-c3ccccn3)ccn2)c1 [GW680338] | 13% | 0% | 0% | 27% | 0% | 0% | 89% | 7% | 54% | 8% |  |  |  |  |  |  |  |  |  |  |
| NC(=O)c1nnc2ccccc2c1N | 34% | 0% | 20% | 40% | 0% | 32% | 40% | 19% | 51% | 0% |  |  |  |  |  |  |  |  |  |  |
| CS(=O)(=O)c1ccc(-c2c(-c3ncn[nH]3)sc(N3CCOCC3)c2C#N)cc1 | 0% | 1% | 0% | 0% | 22% | 0% | 2% | 0% | 6% | 8% |  |  |  |  |  |  |  |  |  |  |
| COC(=O)c1c(-c2ccccc2)c2cc(C(=O)O)ccc2c(=O)n1Cc1ccccc1 | 0% | 5% | 0% | 0% | 0% | 11% | 0% | 0% | 0% | 0% |  |  |  |  |  |  |  |  |  |  |

Reference: publication PMC5540273 (PLoS ONE, 2017)
